Bioassay records as filed in PubChem.
V-ATPase pHluor: alters yeast V-ATPase proton transport. 0.37% of 350,000 active. S. cerevisiae, pHLuorin cytosolic pH fluorescence. response, % at 10 µM; in the data active means response mostly above about 7.3%, no sharp cut-off; inactive means mostly below about 5.4%; further: actives read high
NLRP3 yeast inh: inhibitors of NALP3 inflammasome in yeast; Yeast reconstituted NLRP3/ASC/caspase-1, beta-gal luminescence, 24 h; inhibition, % at 10 µM; 0.39% of 330,000 active; AID 2825;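 active means inhibition of 50% or more; inactive means inhibition below 50%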;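 further: plate controls were induced DMSO wells for no effect and uninduced yeast grown without galactose for full effect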
NALP1 yeast inh: blocks the NALP1 inflammasome reconstituted in yeast. inhibition, % at 10 µM. S. cerevisiae NALP1/ASC/caspase-1 growth, X-gal OD620, 72 h. 0.61% of 280,000 active; in the data active means inhibition mostly above about 24%, no sharp cut-off; inactive means mostly below about 32%
tim23-1 inh: inhibits growth of tim23-1 mutant yeast | S. cerevisiae tim23-1 growth, BacTiter-Glo luminescence, 24 h | inhibition, % at 20 µM | 1.3% of 330,000 active;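 active means growth inhibition of the mutant yeast at or above 50%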;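 further: temperature-sensitive mutant grown at 25 °C; plate controls were DMSO-treated mutant yeast for no effect and medium wells lacking yeast for full effect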
TIM10 inh: inhibits growth of TIM10 yeast strain | 1.4% of 330,000 active | S. cerevisiae TIM10 strain growth, BacTiter-Glo luminescence, 24 h | AID 463195 | inhibition, % at 10 µM;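 active means inhibition of 40% or more at the single tested concentration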;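 further: wild-type TIM10 isogenic control strain grown at permissive 25 °C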
tim10-1 inh: inhibits growth of tim10-1 mutant yeast. AID 463190. S. cerevisiae tim10-1 ts strain growth, BacTiter-Glo, 24 h. inhibition, % at 20 µM. 2.2% of 330,000 active;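 active means inhibition of at least 40%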;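 further: mutant grown at 25 °C; 0% = DMSO wells with yeast and 100% = wells holding no yeast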
tim10-1 conf: confirmation of tim10-1 mutant yeast growth inhibitors | S. cerevisiae tim10-1 ts strain growth, BacTiter-Glo, 24 h | 56% of 7,400 active | shares compounds with tim10-1 inh | inhibition, % at 20 µM | AID 463213;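 active means inhibition of yeast growth at or above a set limit in either of two repeat tests at 20 µM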;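 further: tim10-1 mutant grown at permissive 25 °C to find synthetic lethal compounds; 0% = DMSO yeast wells and 100% = medium wells without yeast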
An asterisk follows results filed as active. Sampled rows, rich in hits. Any-hit rate of the full collection: about 4.2%.

CCOc1ccc(-n2c(SCC(=O)Nc3ccc4c(c3)OCO4)nc3ccccc3c2=O)cc1 was read as V-ATPase pHluor -7, NLRP3 yeast inh 0, NALP1 yeast inh 8, tim23-1 inh 22, TIM10 inh 24 and tim10-1 inh 28.
For CCOC(=O)/C=C/C(=O)OCC(=O)Nc1ccc([N+](=O)[O-])cc1 the results were V-ATPase pHluor 1, NLRP3 yeast inh -20, tim23-1 inh 40, TIM10 inh 19, tim10-1 inh 43* and tim10-1 conf 59*.
Screening NC(=O)N/N=C/c1ccc([N+](=O)[O-])o1 returned V-ATPase pHluor -1, NLRP3 yeast inh 24, tim23-1 inh 11, TIM10 inh 0 and tim10-1 inh 4.
`CC(=O)Nc1ccc(-c2csc(Nc3ccccn3)n2)cc1` gave V-ATPase pHluor 2, NLRP3 yeast inh 2, tim23-1 inh -6, TIM10 inh -26, tim10-1 inh 62* and tim10-1 conf -39.
Cc1ccc(-n2nc(C)c(NS(=O)(=O)c3ccccc3)c2C)cc1C was read as V-ATPase pHluor 2, NLRP3 yeast inh 7, NALP1 yeast inh 3, tim23-1 inh 28, TIM10 inh 27 and tim10-1 inh 39.
For COc1cccc(NC(=S)N/N=C2\CC3CCC2(C)C3(C)C)c1 (centres undefined) the results were V-ATPase pHluor 0, NLRP3 yeast inh 17, NALP1 yeast inh 18, tim23-1 inh 17, TIM10 inh 36, tim10-1 inh 41* and tim10-1 conf 31*.
Screening Cc1nn2c(c1-c1ccc(Cl)cc1)N=C(c1ccco1)CC2c1ccccc1 (centres undefined) returned V-ATPase pHluor 3, NLRP3 yeast inh 4, NALP1 yeast inh 12, tim23-1 inh 38, TIM10 inh 39, tim10-1 inh 42* and tim10-1 conf 34*.
Screening Cc1cccc(-c2n[nH]c(=S)n2C)c1 returned V-ATPase pHluor 5, NLRP3 yeast inh 13, NALP1 yeast inh -15, tim23-1 inh 17, TIM10 inh -1 and tim10-1 inh 21.
`CCCC(=O)Nn1cnc2c(c1=O)C1(CCCC1)Cc1ccccc1-2` gave V-ATPase pHluor -1, NLRP3 yeast inh 14, NALP1 yeast inh 19, tim23-1 inh 35, TIM10 inh 25, tim10-1 inh 45* and tim10-1 conf 36*.
`COc1ccccc1N1CCN(C(=O)c2oc3ccc(F)cc3c2C)CC1` gave V-ATPase pHluor 0, NLRP3 yeast inh 12, NALP1 yeast inh 30, tim23-1 inh 44, TIM10 inh 24, tim10-1 inh 42* and tim10-1 conf 29.
Brc1ccc(-c2nn3c(Cc4ccccc4)nnc3s2)o1 was read as V-ATPase pHluor 0, NLRP3 yeast inh 23, NALP1 yeast inh -3, tim23-1 inh 20, TIM10 inh 23, tim10-1 inh 42* and tim10-1 conf 11.
`COc1ccc(NC(=O)CSc2nnc(-c3cccs3)n2C)cc1OC` gave V-ATPase pHluor 7, NLRP3 yeast inh -2, NALP1 yeast inh 20, tim23-1 inh 3, TIM10 inh 1 and tim10-1 inh 8.
CSc1cccc2sc(NC(=O)C3=COCCO3)nc12 was read as V-ATPase pHluor -4, NLRP3 yeast inh 7, tim23-1 inh 34, TIM10 inh 14 and tim10-1 inh 16.
c1ccc(-c2sc3ccccc3c2-c2ccc(OCCN3CCCCC3)cc2)cc1 was read as V-ATPase pHluor 2, NLRP3 yeast inh 9, tim23-1 inh -10, TIM10 inh -1 and tim10-1 inh 2.
O=C(CN1C(=O)/C(=C/c2ccccc2)SC1=S)N1CCN(CCc2ccccn2)CC1 was read as V-ATPase pHluor 1, NLRP3 yeast inh 5, NALP1 yeast inh 3, tim23-1 inh 40, TIM10 inh 18, tim10-1 inh 42* and tim10-1 conf 30.
CN(Cc1ccccc1)C(=O)CSc1nc2c(c(C(F)(F)F)n1)CCc1ccccc1-2 was read as V-ATPase pHluor -1, NLRP3 yeast inh 12, tim23-1 inh 22, TIM10 inh 4, tim10-1 inh 44* and tim10-1 conf 21.
`CC(=O)Oc1ccc2c(=O)c(-c3ccccc3)coc2c1` gave V-ATPase pHluor 0, NLRP3 yeast inh 30, NALP1 yeast inh 11, tim23-1 inh 35, TIM10 inh 22, tim10-1 inh 42* and tim10-1 conf 32*.
COc1ccc2c(c1OC)C(=O)N1N=C(c3ccc(-c4ccccc4)cc3)CC21 (centres undefined) was read as V-ATPase pHluor 0, NLRP3 yeast inh 9, NALP1 yeast inh -2, tim23-1 inh 11, TIM10 inh 11 and tim10-1 inh 7.
Screening O=C(Nc1ccc(Cl)c(Cl)c1)Oc1ccc(NC(=O)c2ccco2)cc1 returned V-ATPase pHluor -1, NLRP3 yeast inh 2, NALP1 yeast inh 100*, tim23-1 inh 29, TIM10 inh 19, tim10-1 inh 44* and tim10-1 conf 26.
`CC1Cc2ccccc2N1C(=S)NC(=O)c1ccco1` (centres undefined) gave V-ATPase pHluor -5, NLRP3 yeast inh -5, NALP1 yeast inh -1, tim23-1 inh 13, TIM10 inh 34, tim10-1 inh 40* and tim10-1 conf 36*.
Cc1ccc(/C(N)=N/OC(=O)C(C)c2ccc([N+](=O)[O-])cc2)cc1 (centres undefined) was read as V-ATPase pHluor -1, NLRP3 yeast inh -9, NALP1 yeast inh 12, tim23-1 inh 42, TIM10 inh 38, tim10-1 inh 46* and tim10-1 conf 51*.
For O=C(N/N=C/c1ccc(Cl)cc1Cl)c1ccncc1 the results were V-ATPase pHluor -1, NLRP3 yeast inh 13, NALP1 yeast inh 14, tim23-1 inh 14, TIM10 inh -5 and tim10-1 inh 5.
Cc1cc(N(CCO)CCO)ccc1N=Nc1cc(F)ccc1F was read as V-ATPase pHluor -5, NLRP3 yeast inh 28, NALP1 yeast inh 8, tim23-1 inh 45, TIM10 inh 16, tim10-1 inh 41* and tim10-1 conf 38*.
`COc1ccc(N2CCC(CNC(=O)Nc3cccc(OC)c3)C2)cc1` (centres undefined) gave V-ATPase pHluor 0, NLRP3 yeast inh 19, NALP1 yeast inh -8, tim23-1 inh 10, TIM10 inh 22, tim10-1 inh 46* and tim10-1 conf 40*.
CC(=O)N(C(C)=O)c1c(C#N)c(C)n(-c2ccccc2)c1C(=O)c1ccccc1 was read as V-ATPase pHluor 2, NLRP3 yeast inh 19, NALP1 yeast inh 19, tim23-1 inh 37, TIM10 inh 20, tim10-1 inh 41* and tim10-1 conf 20.
Screening Cc1ccc(C(=O)O)cc1NS(=O)(=O)c1ccc2c(c1)oc(=O)n2C returned V-ATPase pHluor 0, NLRP3 yeast inh 17, NALP1 yeast inh 7, tim23-1 inh 12, TIM10 inh -9 and tim10-1 inh 25.
`COc1ccc(Cl)cc1NC(=S)NCCc1ccc(F)cc1` gave V-ATPase pHluor 2, NLRP3 yeast inh -61, NALP1 yeast inh -3, tim23-1 inh 34, TIM10 inh 33, tim10-1 inh 51* and tim10-1 conf 34*.
